The record followed here is PubChem BioAssay AID504333 (National Center for Advancing Translational Sciences (NCATS), 2011).

The structures appear in SMILES notation. Among all 360,000 compounds or so, about 16,000 (4.4%) were called active. Another 9% or so got no clear call; they are omitted. The sample holds actives, similar compounds and a random draw of the others, so the mix is not that of the screen. A number with no mark means an inactive call. The call rests on the fitted dose curve; in most records, active means well fitted inhibition curve with a large enough effect; inconclusive means small, poorly fitted or top-dose-only effect; inactive means no such curve, though single readings can be large or run the other way.
On the % scale 0 is the no-effect control and ±100 the full control effect; potency means the concentration at half of the fitted maximal effect.

In this test the target is Bromodomain adjacent to zinc finger domain protein 2B (Homo sapiens) (UniProt Q9UIF8). The experiment in a line: qHTS Assay for Inhibitors of BAZ2B. Further: nearly all actives have a fitted effect of over 60% in size. Particulars: AlphaScreen BAZ2B-H3K14Ac peptide displacement; series mostly up to 114 µM; activity change, negative = inhibition: at the top concentration. From the text: BAZ2B (bromodomain adjacent to zinc finger domain, 2B) belongs to a family of ubiquitously expressed bromodomain containing proteins, which biological function has not yet been elucidated. […] The interaction of BAZ2B with ISWI mediated by the BAZ1 motif has recently been described. […] The protocol is based on the AlphaScreen (PerkinElmer) displacement assay developed by NCGC [5], but uses the peptide ligand Biot-H3K14Ac, a high affinity binding partner for BAZ2B, in an AlphaScreen format. Although AlphaScreen has significant advantages with its utility in a variety of epigenetic target assays, the primary screening data provided in this deposition should be used with caution due to the prevalence of screening artifacts. The top compound concentration tested was 110uM in this assay, which increases number of actives and potential artifacts. An AlphaScreen counterscreen is highly recommended to be run against any putative actives to eliminate non-specific artifacts. Alternatively, one can use other AlphaScreen assays in PubChem to filter out promiscuous hits. Eberharter, A. et al. ACF1 improves the effectiveness of nucleosome mobilization by ISWI through PHD-histone contacts. The EMBO journal 23, 4029-4039. 2004. PMID: 15457208 [2] Jones, M.H. et al. A novel family of bromodomain genes. Genomics 63, 40-45. 2000. PMID: 10662543 [3] Yasgar, et al. Compound Management for Quantitative High-Throughput Screening. JALA. 2008 Apr;13(2):79-89. PMID: 18496600 [4] Inglese, et al. Quantitative high-throughput screening: a titration-based approach that efficiently identifies biological activities in large chemical libraries. Proc Natl Acad Sci. 1;103(31):11473-8. 2006. PMID: 16864780 [5] Quinn et al. A chemiluminescence-based method for identification of histone lysine methyltransferase inhibitors. Mol Biosyst 6(5): 782-8. 2010. PMID: 20567762 [6] Baell,Holloway. New substructure filters for removal of pan assay interference compounds (PAINS) from screening libraries and for their exclusion in bioassays. J Med Chem. 53(7):2719-40. 2010. PMID: 20131845 NIH Molecular Libraries Probe Production Network [MLPCN] NIH Chemical Genomics Center [NCGC] Structural Genomics Consortium (SGC) NIH Grant: 5U54 MH084681-02
Bromodomain adjacent to zinc finger domain protein 2B (Homo sapiens), sequence (Q9UIF8 whole entry, looked up, the tested form may be a part): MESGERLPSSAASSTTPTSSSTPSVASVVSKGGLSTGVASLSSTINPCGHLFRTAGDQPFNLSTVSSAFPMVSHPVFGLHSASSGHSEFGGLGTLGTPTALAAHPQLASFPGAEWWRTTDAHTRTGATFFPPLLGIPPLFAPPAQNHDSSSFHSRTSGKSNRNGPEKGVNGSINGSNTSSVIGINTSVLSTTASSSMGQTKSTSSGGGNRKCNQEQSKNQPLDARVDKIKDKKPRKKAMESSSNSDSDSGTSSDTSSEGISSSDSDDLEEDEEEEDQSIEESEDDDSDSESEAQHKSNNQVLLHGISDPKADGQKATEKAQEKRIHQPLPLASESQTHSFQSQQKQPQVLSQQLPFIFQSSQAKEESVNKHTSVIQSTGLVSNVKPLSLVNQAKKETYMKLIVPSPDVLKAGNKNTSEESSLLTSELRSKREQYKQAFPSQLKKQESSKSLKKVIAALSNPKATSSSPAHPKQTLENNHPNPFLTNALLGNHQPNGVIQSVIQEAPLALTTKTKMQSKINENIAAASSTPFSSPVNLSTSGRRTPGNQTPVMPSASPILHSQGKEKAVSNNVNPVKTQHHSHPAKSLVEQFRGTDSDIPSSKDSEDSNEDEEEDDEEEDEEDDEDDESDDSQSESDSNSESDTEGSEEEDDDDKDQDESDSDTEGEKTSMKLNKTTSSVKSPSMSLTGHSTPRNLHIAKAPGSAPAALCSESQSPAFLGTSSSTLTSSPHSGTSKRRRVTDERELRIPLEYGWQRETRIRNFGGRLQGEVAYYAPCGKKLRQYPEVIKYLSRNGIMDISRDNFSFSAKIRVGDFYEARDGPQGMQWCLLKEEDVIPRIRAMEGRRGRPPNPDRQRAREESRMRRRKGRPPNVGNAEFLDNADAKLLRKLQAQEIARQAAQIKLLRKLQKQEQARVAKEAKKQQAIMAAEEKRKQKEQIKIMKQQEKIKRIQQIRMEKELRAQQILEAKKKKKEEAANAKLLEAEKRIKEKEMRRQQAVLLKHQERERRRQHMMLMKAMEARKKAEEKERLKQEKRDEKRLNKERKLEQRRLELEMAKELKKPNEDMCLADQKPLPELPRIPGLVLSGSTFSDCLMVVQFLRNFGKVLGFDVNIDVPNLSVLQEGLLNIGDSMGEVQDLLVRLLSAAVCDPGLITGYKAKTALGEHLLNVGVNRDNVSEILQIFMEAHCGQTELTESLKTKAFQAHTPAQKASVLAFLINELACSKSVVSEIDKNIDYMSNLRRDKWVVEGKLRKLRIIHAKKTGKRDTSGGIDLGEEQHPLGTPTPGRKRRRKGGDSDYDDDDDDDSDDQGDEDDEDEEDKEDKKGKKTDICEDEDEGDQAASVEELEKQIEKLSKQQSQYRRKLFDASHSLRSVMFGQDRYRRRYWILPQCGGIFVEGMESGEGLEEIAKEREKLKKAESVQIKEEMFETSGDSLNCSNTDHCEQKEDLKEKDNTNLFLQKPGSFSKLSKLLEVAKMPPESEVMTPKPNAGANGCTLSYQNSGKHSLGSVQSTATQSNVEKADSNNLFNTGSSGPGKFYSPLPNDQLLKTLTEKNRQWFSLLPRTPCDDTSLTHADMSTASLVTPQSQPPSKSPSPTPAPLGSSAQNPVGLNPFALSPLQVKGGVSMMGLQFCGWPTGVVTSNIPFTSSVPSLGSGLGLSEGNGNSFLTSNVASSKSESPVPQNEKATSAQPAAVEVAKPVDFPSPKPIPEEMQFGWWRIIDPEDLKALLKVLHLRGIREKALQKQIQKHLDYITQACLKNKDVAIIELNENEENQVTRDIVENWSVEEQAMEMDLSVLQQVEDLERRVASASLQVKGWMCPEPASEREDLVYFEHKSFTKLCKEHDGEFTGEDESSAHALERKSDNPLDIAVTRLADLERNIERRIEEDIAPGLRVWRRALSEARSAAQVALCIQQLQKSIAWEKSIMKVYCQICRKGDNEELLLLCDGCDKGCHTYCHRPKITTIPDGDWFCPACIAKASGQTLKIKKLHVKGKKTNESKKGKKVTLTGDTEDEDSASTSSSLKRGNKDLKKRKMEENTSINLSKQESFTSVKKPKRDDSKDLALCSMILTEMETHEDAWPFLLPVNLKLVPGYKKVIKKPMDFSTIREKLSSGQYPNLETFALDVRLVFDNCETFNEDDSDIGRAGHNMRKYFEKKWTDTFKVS
To each well of a 1,536w plate, 2ul of BAZ2B protein (final 50nM) and 1ul biotinylated histone peptide acetylated at Lys14 [b-H3(5-23)K14Ac] (final 50nM) were added in 1x PBS buffer, pH 7.4, containing 0.01% Tween-20, using a nanoliter dispenser. Formation of a protein-peptide complex proceeded at room temperature for 30 min. A Kalypsys pin-tool was employed to transfer 23 nL of library compound solution in DMSO to each well. Following a 30 min incubation of the protein-peptide complex with compounds at room temperature, a mixture of 40 ug/mL each streptavidin-coated donor and nickel chelate acceptor AlphaScreen beads (final 10 ug/mL) were added in a 1ul dispense for a final volume of 4ul. A brief centrifugation followed (1000rpm, 1 min) and were then incubated protected from the light for 20 min at room temperature. Plates were read on an EnVision multilabel plate reader using the 1,536 plate HTS AlphaScreen aperture (excitation time 80 ms, measurement time 240 ms).
For orientation: In qHTS, concentration-response curves come from the screen itself.
As for `COc1ccc(NC(=O)c2ccc3nc(CCc4ccccc4)oc3c2)c(OC)c1`, the “activity change, negative = inhibition” value was 10.2%.

For the molecule `CCN(CC)S(=O)(=O)c1cc(C(=O)Nc2ccccn2)ccc1C`, the “activity change, negative = inhibition” value was -5.55%. With `O=c1ccnc(Nc2ccc(Cl)cc2)[nH]1`, the “activity change, negative = inhibition” value was 5.51%. For `C=CCCC(=O)Nc1nc(C)c(-c2csc(Nc3ccc(Cl)cc3)n2)s1`, the Potency is 44.7 µM (active). As for `COc1cc(C(=O)NC(=S)NCc2ccco2)cc(OC)c1OC`, the “activity change, negative = inhibition” value is -25%.

Take `Cc1ccc(Oc2ccc(N)cc2)cc1`: the Potency was 31.6 µM (active). Take `Cc1ccc(S(=O)(=O)N2CCN(Cc3cccc(C)c3O)CC2)cc1`: the “activity change, negative = inhibition” value was 11.2%. Turning to `Cc1cc2nn(-c3ccc(Cl)cc3)nc2cc1NC(=O)C(C)C`, the “activity change, negative = inhibition” value is 0.62%. As for `CCOc1ccccc1N1CCN(C(=O)c2ccc3[nH]c(C)c(C)c3c2)CC1`, the Potency is 44.7 µM (active).

Take `CC(C)Cn1c(=O)c2ccccc2n2c(CCC(=O)N3CCN(c4cccc(Cl)c4)CC3)nnc12`: the “activity change, negative = inhibition” value was -0.869%. Still for that read-out and setting: the same measure for `Cc1ccc(CNC(=O)c2c(O)nc3c(C)cccn3c2=O)cc1`: 0.0746%. Regarding `Cc1cccc(NC(=O)c2cccc(S(=O)(=O)N3CCCC3)c2)n1`, the “activity change, negative = inhibition” value is -4.94%. Consider `Cc1cccc(NC(=S)NCCN(C2CCCCC2)C2CCCC2)c1`, for which the “activity change, negative = inhibition” value is -24.5%. On to `COc1ccc(OCc2ccc(-c3nc(C#N)c(N4CCN(c5ccccc5)CC4)o3)o2)cc1`, for which the “activity change, negative = inhibition” value was -28.8%.

Turning to `CC(C)CC(=O)N1CCN(Cc2ccccc2Br)CC1`, the Potency is 50.1 µM (active).

With `Cc1ccc(C)c(OCC(=O)Nc2sc3c(c2C#N)CCCC3)c1C`, the “activity change, negative = inhibition” value is 6.56%. On the same count and under the same terms, for `CC(C)Cc1nnc(NC(=O)CCc2ccccc2)s1` the value was -3.69%. Still for that read-out and setting: the same measure for `CCOC(=O)c1c(NC(=O)c2cc(CC)on2)sc(C(C)=O)c1C`: 2.03%; for `COc1cccc(C(=O)Nc2ccc3nc4n(c(=O)c3c2)CCCCC4)c1`: -12.9%.

As for `Cc1cccc(-c2nc(SCc3ccc(Br)cc3)n3[nH]c(=O)cc3n2)c1`, the “activity change, negative = inhibition” value is -0.89%. As to `Cc1ccc(NC(=O)c2cccnc2C(=O)Nc2ccc(C)cc2)cc1`, the “activity change, negative = inhibition” value was -9.55%.

Take `CC1CC(C)(C)NC(=S)N1CCC(=O)N1CCN(Cc2ccccc2)CC1` (stereo not given): the “activity change, negative = inhibition” value is -0.357%. On to `COC(=O)c1cc2occc2n1Cc1nc(-c2ccc(C)cc2)oc1C`, for which the “activity change, negative = inhibition” value was -13.3%. Regarding `Cc1ccc(-n2ncc3c(NCCCn4ccnc4)ncnc32)cc1Cl`, the Potency was 44.7 µM (active). For `Cc1ccc(C)c(CNC(=O)c2cc3ccccn3n2)c1`, the “activity change, negative = inhibition” value was 0.834%. Turning to `CC(C)c1ccc(C2C(C(=O)c3ccco3)=C(O)C(=O)N2CC2CCCO2)cc1` (stereo not given), the “activity change, negative = inhibition” value was -25.4%. Turning to `CCCn1c(=N)n(CC(O)COc2ccccc2OC)c2ccccc21` (stereo not given), the “activity change, negative = inhibition” value is -4.1%.

For the molecule `CN(C)c1ccc(Nc2c3c4c(cccc4n(C)c2=O)C(=O)c2ccccc2-3)cc1`, the Potency was 1.58 µM (active).

Take `Cc1cccc(C(=O)Nc2ccc(-c3nc4ccccc4s3)c(C)c2)c1`: the “activity change, negative = inhibition” value is 0.838%. Regarding `Cc1ccc(C2CCN(C(=O)c3cnn(-c4ccccc4Cl)c3C3CCN(C(=O)OC(C)(C)C)CC3)C2)cc1` (stereo not given), the “activity change, negative = inhibition” value is -17.9% [at 57.1 µM]. `CCOc1cccc2sc(N3CCN(C(=O)C4CC4)CC3)nc12`: the “activity change, negative = inhibition” value was 0.784%. As to `CC1CCC2(CC1)N=C(c1ccccc1)C(=O)N2CC(=O)Nc1ccc(F)c(Cl)c1` (stereo not given), the “activity change, negative = inhibition” value is -9.91%. For the molecule `Cc1cccc(C(=O)Nc2nnc(S(=O)(=O)N3CCCCCC3)s2)c1`, the “activity change, negative = inhibition” value is -1.37%. On to `C/C(=N\NC(=S)Nc1ccc(C)cc1)c1cc2ccccc2o1`, for which the Potency was 56.2 µM (active). Turning to `C/C=C(/C)C(=O)Nc1cccc(C2=NOC3(C2)C[C@@H](C(N)=O)N(C(=O)C2(C)CC2)C3)c1` (stereo not given in full), the “activity change, negative = inhibition” value was 5.04%. The same measure, in the same setting: for `CCn1cc(C(=O)OCC(=O)Nc2cc(C)cc(C)c2)c(=O)c2ccc(C)nc21` the value was 3.94%. Take `Cc1ccc(C(C)C)cc1OCC(=O)Nc1ccccc1N1CCCC1`: the “activity change, negative = inhibition” value was -23.2%. For `Cc1ccc2c(=O)c(C(=O)c3cccc(Cl)c3)cn(CC(=O)NCc3ccccc3)c2n1`, the “activity change, negative = inhibition” value is 0.489%. Regarding `Nc1ccc(-c2nnc(-c3ccccc3)o2)cc1`, the “activity change, negative = inhibition” value was 17%. As to `CCN1/C(=C\c2ccc3ccccc3[n+]2CC)Sc2cc(C)ccc21`, the Potency is 50.1 µM (active). For the molecule `Cc1cc(Br)ccc1NC(=S)NC1CCCC1`, the “activity change, negative = inhibition” value was -19.8%. `COc1ccc(C(=O)NNc2cc(C)nc(NNC(=O)c3ccc(OC)cc3)n2)cc1`: the “activity change, negative = inhibition” value was 17.5%. Consider `O=[N+]([O-])C(=c1ccc2c(c1)N1C3=C(CCCC3)CC3CCCCC31N=2)[N+](=O)[O-]` (stereo not given), for which the Potency is 44.7 µM (active). For the molecule `COc1cc(C(=O)NCCS(=O)(=O)N2CCN(c3ccccc3)CC2)cc(OC)c1OC`, the “activity change, negative = inhibition” value is -20%. The same measure, in the same setting: the same measure for `CCCC(=O)N1CCN(c2nc3c(OC)ccc(C)c3s2)CC1`: -9.35%; for `CCOc1ccc(S(=O)(=O)c2cn(Cc3ccc(OC)cc3)c3ccc(F)cc3c2=O)cc1`: -5.21%. On to `Cc1cccc(C2CC(=O)Oc3c2c(=O)n(C)c2ccccc32)c1` (stereo not given), for which the “activity change, negative = inhibition” value is -12.8%. With `Nc1ccc(N=Nc2ccccc2Cl)c(N)n1`, the Potency is 25.1 µM (active).

With `CCOc1ccccc1NC(=O)CSc1ncc(S(=O)(=O)c2ccc(C(C)(C)C)cc2)c(=O)[nH]1`, the “activity change, negative = inhibition” value was -14.3%. Regarding `Cc1ccc(C)c(N2CCN(C(=O)Cn3ncc4c(=O)oc5ccc(C)cc5c43)CC2)c1`, the “activity change, negative = inhibition” value is -26%.
